Among the data in PubChem BioAssay (NCI) are growth inhibition values, retold here.

About 79,000 compounds went through this panel and 15% of them were active in at least one assay; those are over-represented in the sample as a whole. Unmarked numbers belong to inactive results. Activity calls are given as the source filed them. Rule as the data show it: active = growth inhibition above about 70%; inactive = the rest.

Assay [1] is described as follows: NCI Yeast Anticancer Drug Screen. Data for the rad50 strain (AID 155).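 Also: 0% = growth of vehicle-only cultures of the same strain.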 The settings on record: S. cerevisiae rad50 strain growth inhibition, hits give high values. An outline of the steps: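 A DNA repair-deficient yeast mutant serves as the test organism; compound-induced growth inhibition is calculated against vehicle-treated cells.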
The nature of assay [2]: NCI Yeast Anticancer Drug Screen. Data for the mec2-1 strain (AID 157). The settings on record: S. cerevisiae mec2-1 strain, hits give high values. An outline of the steps: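 Readout is yeast growth inhibition, normalised to vehicle-treated controls, in the mec2-1 strain exposed to compound.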
Assay [3] can be described thus: NCI Yeast Anticancer Drug Screen. Data for the sgs1 mgt1 strain (AID 161).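 Also: 0% = growth of cultures given vehicle only.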 The following applies: S. cerevisiae sgs1 mgt1 strain, hits give high values. An outline of the steps: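 Percent growth inhibition was derived by comparing compound-exposed mutant yeast with vehicle-exposed cultures. The strain carries alterations in DNA damage repair.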
Assay [4] in a line: NCI Yeast Anticancer Drug Screen. Data for the cln2 rad14 strain (AID 165).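 Also: 0% = growth equal to vehicle treated cultures.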 The following applies: S. cerevisiae cln2 rad14 strain, hits give high values. An outline of the steps: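 Relative to vehicle controls, growth inhibition of compound-treated cln2 rad14 yeast was recorded.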
Assay [5] is described as follows: NCI Yeast Anticancer Drug Screen. Data for the bub3 strain (AID 167). The settings on record: S. cerevisiae bub3 mutant strain, hits give high values. Put shortly:
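Inhibition values come from growth of compound-treated mutant yeast normalised to vehicle-treated controls.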

A short description of assay [6]: NCI Yeast Anticancer Drug Screen. Data for the mlh1 rad18 strain (AID 175). The settings on record: S. cerevisiae mlh1 rad18 strain growth inhibition, hits give high values. Put shortly: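 Test agents were incubated with a yeast strain of defined genotype (DNA damage repair defect). Inhibition of growth was derived by comparison with vehicle-exposed cultures.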
[7] abbreviates: at 5.0 µM (retest, dose inferred, filed as 0.5).
[8] abbreviates: at 50.0 µM (retest, dose inferred, filed as 5.0).

Consider `Cc1nn(CCO)c(=O)c(C#N)c1C`, for which the growth inhibition in assay [1] (setting [7]) is 1%; in assay [1] (setting [8]), 17%; in assay [1] (at 50.0 µM) it was 66.2%; in assay [2] (setting [7]), 5%; in assay [2] (setting [8]), 16%; in assay [2] (at 50.0 µM) it was 49%. Moreover, the growth inhibition in assay [3] (setting [7]) is 2%; in assay [3] (setting [8]), 14%; in assay [3] (at 50.0 µM), 61.7%; in assay [4] (setting [7]) it was -1%; in assay [4] (setting [8]), -5%; in assay [4] (at 50.0 µM), 11.7%. In addition, the growth inhibition in assay [5] (setting [7]) is 19%; in assay [5] (setting [8]) it was 77% (active); in assay [5] (at 50.0 µM), 34.1%; in assay [6] (setting [7]), 5%; in assay [6] (setting [8]) it was 30%; in assay [6] (at 50.0 µM), 50.5%.

In the case of `O=C1OC(CC(=O)c2ccc(Cl)cc2Cl)C(Cl)=C1Cl` (stereo not drawn), the growth inhibition was 0% in assay [1] (setting [7]); 20% in assay [1] (setting [8]); 51% in assay [1] (at 50.0 µM); 8% in assay [2] (setting [7]); 32% in assay [2] (setting [8]); 53.4% in assay [2] (at 50.0 µM). The growth inhibition was 4% in assay [3] (setting [7]); 50% in assay [3] (setting [8]); 93% (active) in assay [3] (at 50.0 µM); 1% in assay [4] (setting [7]); 6% in assay [4] (setting [8]); 78.4% (active) in assay [4] (at 50.0 µM). Moreover, the growth inhibition was -7% in assay [5] (setting [7]); 10% in assay [5] (setting [8]); 58.5% in assay [5] (at 50.0 µM); -1% in assay [6] (setting [7]); 41% in assay [6] (setting [8]); 97.3% (active) in assay [6] (at 50.0 µM).

`Cc1cc([N+](=O)[O-])c2nnnn2c1`: the growth inhibition in assay [1] (setting [7]) is 5%; in assay [1] (setting [8]), 59%; in assay [1] (at 50.0 µM), -1.75%; in assay [2] (setting [7]), 2%; in assay [2] (setting [8]), 28%; in assay [2] (at 50.0 µM), 1.4%. Moreover, the growth inhibition in assay [3] (setting [7]) is 0%; in assay [3] (setting [8]) it was 31%; in assay [3] (at 50.0 µM), -15.2%; in assay [4] (setting [7]), -1%; in assay [4] (setting [8]), 4%; in assay [4] (at 50.0 µM) it was -9.75%. The growth inhibition is -1% in assay [5] (setting [7]); 28% in assay [5] (setting [8]); 22.4% in assay [5] (at 50.0 µM); 7% in assay [6] (setting [7]); 65% in assay [6] (setting [8]); 34% in assay [6] (at 50.0 µM).

For the compound `Cc1nc(N)nc(-c2ccccc2)c1N=Nc1ccc(Cl)cc1`, the growth inhibition in assay [1] (setting [7]) was -2%; in assay [1] (setting [8]) it was 61%; in assay [1] (at 50.0 µM) it was 54.9%; in assay [2] (setting [7]) it was 17%; in assay [2] (setting [8]) it was 73% (active); in assay [2] (at 50.0 µM), 29.1%. For the same compound, the growth inhibition in assay [3] (setting [7]) was 1%; in assay [3] (setting [8]) it was 74% (active); in assay [3] (at 50.0 µM) it was 23.9%; in assay [4] (setting [7]), -7%; in assay [4] (setting [8]), 56%; in assay [4] (at 50.0 µM), 51.3%. The growth inhibition is -1% in assay [5] (setting [7]); 86% (active) in assay [5] (setting [8]); 88.2% (active) in assay [5] (at 50.0 µM); -13% in assay [6] (setting [7]); 89% (active) in assay [6] (setting [8]); 81.7% (active) in assay [6] (at 50.0 µM).

Turning to `O=C(/C=C/c1ccccc1)c1ccc(NCc2nc3ccccc3[nH]2)cc1`, the growth inhibition in assay [1] (setting [7]) is -28%; in assay [1] (setting [8]) it was 74% (active); in assay [1] (at 50.0 µM), 70.7% (active); in assay [2] (setting [7]), -62%; in assay [2] (setting [8]) it was 61%; in assay [2] (at 50.0 µM), 77% (active). In addition, the growth inhibition in assay [3] (setting [7]) was -23%; in assay [3] (setting [8]), 82% (active); in assay [3] (at 50.0 µM) it was 84% (active); in assay [4] (setting [7]), -20%; in assay [4] (setting [8]), 80% (active); in assay [4] (at 50.0 µM) it was 84.8% (active). Moreover, the growth inhibition was -8% in assay [5] (setting [7]); 85% (active) in assay [5] (setting [8]); 76.7% (active) in assay [5] (at 50.0 µM); -35% in assay [6] (setting [7]); 80% (active) in assay [6] (setting [8]); 68.8% in assay [6] (at 50.0 µM).

With `O=C1C(c2c[nH]c3ccccc23)=Nc2ccc(Br)cc21`, the growth inhibition is 19% in assay [1] (setting [7]); 33% in assay [1] (setting [8]); 86.8% (active) in assay [1] (at 50.0 µM); 26% in assay [2] (setting [7]); 35% in assay [2] (setting [8]); 61.4% in assay [2] (at 50.0 µM). Further, the growth inhibition in assay [3] (setting [7]) was 25%; in assay [3] (setting [8]), 29%; in assay [3] (at 50.0 µM), 73% (active); in assay [4] (setting [7]) it was 15%; in assay [4] (setting [8]), 34%; in assay [4] (at 50.0 µM), 53.5%. Besides, the growth inhibition in assay [5] (setting [7]) is 45%; in assay [5] (setting [8]), 53%; in assay [5] (at 50.0 µM), 90% (active); in assay [6] (setting [7]), 24%; in assay [6] (setting [8]), 35%; in assay [6] (at 50.0 µM), 83.7% (active).
